{"source": "PubChem BioAssay (NCI)", "note": "About 83,000 compounds went through this panel and 20% of them were active in at least one assay; those are over-represented in the sample as a whole.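 Values shown are percent growth following 48 h exposure of cells in 96-well plates to a single concentration of compound; below 10 was considered active.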 The source made the active and inactive calls."}
{"tested_on": "MDA-MB-468 breast", "assay": "NCI-60 one-dose screen, 48 h (100 = growth as untreated, 0 = no growth, -100 = all killed)", "conditions": "10 µM unless noted"}
{"smiles": "O=S(=O)(O)CCI", "growth": "91.8% (inactive)"}
{"smiles": "CC1(C)COB(OCC(C)(C)COB2OCC(C)(C)CO2)OC1", "growth": "114% (inactive)"}
{"smiles": "O=C(N/N=C\\c1ccc([N+](=O)[O-])cc1)c1ccc2nc(-c3ccc(Br)cc3)[nH]c2c1", "growth": "-33% (active)"}
{"smiles": "CC[C@H](Nc1nc(N)nc(C2CC2)c1C#N)c1nc2cccc(NCc3ccc(C(=O)NO)cc3)c2c(=O)n1-c1ccccc1", "growth": "-23% (active)"}
{"smiles": "CCOC(=O)CO", "growth": "99% (inactive)"}
{"smiles": "N#C/C(=C\\c1ccc(-c2ccc(F)cc2)o1)C(=O)Nc1ncc(Cc2ccc(Cl)cc2Cl)s1", "growth": "-54.9% (active)"}
{"smiles": "C#CCOc1cccc(Nc2ncnc3cc(NC(=O)C=C)ccc23)c1", "growth": "-24.9% (active)"}
{"smiles": "CCN(CC)CCCC(C)Nc1c2ccc(Cl)cc2nc2cc(OC)c(OC)cc12", "note": "(stereo not given)", "growth": "-44% (active)"}
{"smiles": "Fc1cc(-c2cnc3nonc3n2)c(Cl)cc1Cl", "growth": "61.8% (inactive)"}
{"smiles": "COC(=O)c1c2c(c(C)[n+]([O-])c1C)C(=O)C(NCc1ccc(F)c(F)c1)=CC2=O", "growth": "-26.1% (active)"}
{"smiles": "C=CCC(OC(C)=O)c1ccc(OC)c(OC)c1", "note": "(stereo not given)", "growth": "125% (inactive)"}
{"smiles": "CCn1cc(C(=O)O)c(=O)c2cc(F)c(N3CCN(S(=O)(=O)c4c(C)cc(C)cc4C)CC3)cc21", "growth": "80.3% (inactive)"}
{"smiles": "O=c1[nH]c(-c2cccc(F)c2)cc2cc(F)ccc12", "growth": "33.2% (inactive)"}
{"smiles": "Cc1ccc(Cl)cc1N1C(=O)CC(Sc2ccccc2N)C1=O", "note": "(stereo not given)", "growth": "108% (inactive)"}
{"smiles": "CCN(CC)P(=O)(N(CC)CC)N(CCCSC/C=C(\\C)CC/C=C(\\C)CCC=C(C)C)CCCN1CCN(C)CC1", "growth": "92.4% (inactive)"}
{"smiles": "O=C1Nc2ccccc2/C1=C\\c1cccc(/C=C2/C(=O)Nc3ccccc32)n1", "growth": "-33.2% (active)"}
{"smiles": "C#CCn1cc(C=C2C(=O)N(C)C(=O)N(C)C2=O)c2cc(Cl)ccc21", "growth": "103% (inactive)"}
{"smiles": "Cn1c(=O)c2c(nc(Br)n2CC(=O)Nc2ccc(F)cc2)n(C)c1=O", "growth": "109% (inactive)"}
{"smiles": "CCCCC(O)Cn1ncc(C(=O)OCC)c1NC(=O)NCc1ccccc1C(F)(F)F", "note": "(stereo not given)", "growth": "98.7% (inactive)"}
{"smiles": "O=C(Nc1cccc2ccccc12)NC1CC1", "growth": "96% (inactive)"}
{"smiles": "CCCN(CCC)CC(O)COc1ccccc1C(=O)Nc1ccccc1", "note": "(stereo not given)", "growth": "85.9% (inactive)"}
{"smiles": "O=C(c1cc(-c2ccc(Cl)cc2)nc2ccccc12)N1N=C(c2ccccc2)CC1c1cc(-c2ccccc2)nn1-c1ccccc1", "note": "(stereo not given)", "growth": "89.6% (inactive)"}
{"smiles": "O=c1ccc2c(ccc3ncccc32)o1", "growth": "107% (inactive)"}
{"smiles": "CCN(Cc1ccccc1)c1ccc(C=O)cc1", "growth": "62.9% (inactive)"}
{"smiles": "COc1ccc(C(=O)c2sc3nc4c(c(-c5cccnc5)c3c2N)CCCC4)cc1OC", "growth": "102% (inactive)"}
{"smiles": "O=C(CSc1nc2sc3c(c2c(=O)n1-c1ccc(Cl)cc1)CCCC3)NNC(=O)Nc1cccc(C(F)(F)F)c1", "growth": "8.29% (active)"}
{"smiles": "S=c1[nH]cccc1-c1nnc2n1Nc1nc3ccccc3cc1CS2", "growth": "102% (inactive)"}
{"smiles": "O=C1CCn2c1c(O)c1ccccc1c2=O", "growth": "105% (inactive)"}
{"smiles": "Cc1ccc(CSC2=C(Cl)CN(c3ccc(Cl)cc3)C2=O)cc1", "growth": "83.4% (inactive)"}
{"smiles": "CN(C)c1ccc(/C=C\\c2ccnc3ccccc23)cc1", "growth": "31.2% (inactive)"}
{"smiles": "COc1cc(-c2cc3ncccc3c3[nH]c(=O)c4cccnc4c23)cc(OC)c1OC", "growth": "-10.5% (active)"}
{"smiles": "COc1cc(CNC(=O)CCCC/C=C/C(C)C)ccc1OCc1nnc(Nc2ccc([N+](=O)[O-])cc2)o1", "growth": "53.7% (inactive)"}
{"smiles": "Nc1cc(-c2ccncc2)c[nH]c1=O", "growth": "117% (inactive)"}
{"smiles": "CCOC(=O)Nc1cc(-c2ccc(C)c(NS(C)(=O)=O)c2)nn2c(C)nnc12", "growth": "-26% (active)"}
{"smiles": "FC(F)(F)c1cn(CCN2CCOCC2)c2ncnc(Cl)c12", "growth": "9.54% (active)"}
{"smiles": "Cc1noc(C)c1-c1cc(O)cc(C(O)c2ccccc2)c1", "note": "(stereo not given)", "growth": "24.9% (inactive)"}
{"smiles": "CCN1CCN(c2ccc(Nc3ncc4ccc5ncn(C(C)C)c5c4n3)nc2)CC1", "growth": "-41.3% (active)"}
{"smiles": "C=C1C(=O)O[C@H]2[C@H]1CC/C(COC(=O)c1ccccc1)=C\\CC[C@@]1(C)O[C@@H]21", "growth": "-28.7% (active)"}
{"smiles": "[2H]C([2H])([2H])Oc1c(F)cccc1/C=C/C(=O)/C=C(O)/C=C/c1cccc(F)c1OC([2H])([2H])[2H]", "growth": "98.3% (inactive)"}
{"smiles": "C[C@@H]1CC2C3CCC4=CC(=O)C=C[C@]4(C)[C@@]3(Cl)[C@@H](O)C[C@]2(C)[C@@]1(OC(=O)c1ccco1)C(=O)CCl", "note": "(stereo not given in full)", "growth": "104% (inactive)"}
